# Test results taken from PubChem BioAssay (Tox21).
# Unmarked numbers belong to inactive results. Inconclusive results are not listed. A call without a number means that no potency is given here. Active and inactive are the calls of the source. Unless noted, the call rests on the fitted dose curve; in most records, active means well fitted curve in the direction sought with a large enough effect in the repeat runs; inconclusive means weak or mixed curves; inactive means no such curve, though single readings can be large; an effect the other way counts as inactive or inconclusive.
# How the values were obtained:
# [1] = qHTS assay for small molecules that induce genotoxicity in human embryonic kidney cells expressing luciferase-tagged ATAD5 (AID 651632); further: nearly all actives have a fitted effect of over 15% in size
# Outline: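 HEK293T cells carrying a luciferase reporter tagged to ATAD5 were exposed to compound or DMSO vehicle for 16 hr at 37C, 5% CO2. Amplite was added, and after 30 min at room temperature luciferase activity was read as a marker of ATAD5 induction.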
# [2] = qHTS assay for small molecule agonists of the p53 signaling pathway - cell viability (AID 651633; calls by dose curve; further: nearly all actives have a fitted effect of over 30% in size; further: potency means the concentration at half of the fitted maximal effect)
# Outline: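 p53RE-bla cells, seeded at 4,000 per well and rested 5 h at 37 C/5% CO2, received compounds in DMSO for 16 h at 37 C. CellTiter-Glo was then added, and luminescence was read after 30 min at room temperature to gauge cytotoxicity.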
# [3] = qHTS assay for small molecules that induce genotoxicity in human embryonic kidney cells expressing luciferase-tagged ATAD5 - cell viability (AID 651634; calls by dose curve; further: nearly all actives have a fitted effect of over 25% in size; further: potency means the concentration at half of the fitted maximal effect)
# Outline: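 HEK293T cells expressing luciferase-tagged ATAD5 were exposed to compound or DMSO for 15.5 hr at 37C, 5% CO2. Viability was then read as live-cell protease activity by CellTiter-Fluor fluorescence after 30 min at 37C.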
# [4] = qHTS assay for small molecule disruptors of the mitochondrial membrane potential - cell viability (AID 720634; calls by dose curve; further: nearly all actives have a fitted effect of over 20% in size; further: potency means the concentration at half of the fitted maximal effect)
# Outline: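 HepG2 cells seeded overnight at 37 C, then exposed to compound or DMSO for 1 hr at 37 C, 5% CO2. m-MPI dye added, then CellTiter-Glo for 30 min at room temperature; viability read as ATP luminescence.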
# [5] = qHTS assay for small molecule disruptors of the mitochondrial membrane potential (AID 720635); further: potency means the concentration at half of the fitted maximal effect
# Outline: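 HepG2 cells (2,000/well) attached overnight at 37C, then took compound for 1 hr at 37C, 5% CO2. Mito-MPS dye was added for 30 min; fluorescence was read at 490/535 nm (monomers) and 540/590 nm (aggregates).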
# [6] = qHTS assay to test for compound auto fluorescence at 590 nm (red) in HepG2 cells (AID 720674)
# Outline: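 Rose Bengal sodium served as the red fluorophore standard. HepG2 monolayers (overnight attachment, MEM with 10% FBS) were exposed to test compounds for 1 hr at 37 C and read at Ex 540/Em 590 nm.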
# [7] = qHTS assay to test for compound auto fluorescence at 535 nm (green) in HepG2 cells (AID 720675); further: potency means the concentration at half of the fitted maximal effect
# [8] = qHTS assay to test for compound auto fluorescence at 460 nm (blue) in HEK293 cells (AID 720678); further: potency means the concentration at half of the fitted maximal effect
# Outline: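 Intrinsic compound fluorescence is recorded in live HEK293 cultures after overnight incubation at 37C, 5% CO2, using excitation 405 nm and emission 460 nm. Values are referenced to triamterene.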
# [9] = qHTS assay to test for compound auto fluorescence at 590 nm (red) in HEK293 cells (AID 720679)
# Outline: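 Red autofluorescence, HEK293 cells: 2,000 cells/well; attach 4-5 hr 37C; add 23 nL cpd or DMSO; incubate o/n 37C 5% CO2; read Ex540/Em590; Rose Bengal sodium reference.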
# [10] = qHTS assay for small molecule agonists of the p53 signaling pathway (AID 651631; calls by dose curve; further: potency means the concentration at half of the fitted maximal effect; nearly all actives have a fitted effect of over 15% in size)
# Outline: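 HCT-116 cells carrying a stable p53 response element–beta-lactamase reporter were plated, rested 5 h at 37 °C, then exposed to compound in DMSO for 16 h at 37 °C; reporter activity was read as FRET substrate fluorescence after 2 h at room temperature.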
# Tags describe the fitted curve by direction and shape or compound fluorescence and quenching.
SMILES,Potency [1],Potency [2],Potency [3],Potency [4],Potency [5],Potency [6],Potency [7],Potency [8],Potency [9],Potency [10],"fluorescence, relative to Rose Bengal [6]","fluorescence, % of fluorescein control [7]","fluorescence, % of triamterene [8]"
CCCC(=O)OC[C@@H](OC(=O)CCC)[C@@H](OC(=O)CCC)[C@H](Cn1c2nc(=O)[nH]c(=O)c-2nc2cc(C)c(C)cc21)OC(=O)CCC,inactive,inactive,inactive,inactive,6.99 µM (active),inactive,8.91 µM (active),inactive,inactive,–,–,–,–
Cn1cc(C(=O)[C@@H]2CCc3nc[nH]c3C2)c2ccccc21,inactive,inactive,inactive,inactive,inactive,inactive,inactive,inactive,inactive,–,–,–,–
Cc1onc(-c2c(Cl)cccc2Cl)c1C(=O)N[C@@H]1C(=O)N2[C@@H]1SC(C)(C)[C@@H]2C(=O)O,inactive,inactive,inactive,inactive,inactive,inactive,inactive,inactive,inactive,–,–,–,–
O=C(NO)C1(NS(=O)(=O)c2ccc(Oc3ccc(F)cc3)cc2)CCOCC1,inactive,inactive,inactive,inactive,inactive,inactive,inactive,inactive,–,–,–,–,–
CN(C)[C@@H]1C(=O)C(C(N)=O)=C(O)[C@@]2(O)C(=O)C3=C(O)c4c(O)ccc(Cl)c4[C@@H](O)[C@H]3C[C@@H]12,inactive,inactive,inactive,inactive,inactive,inactive,inactive,inactive,inactive,–,–,–,–
Cc1cc(O)c(C(C)(C)C)cc1Sc1cc(C(C)(C)C)c(O)cc1C,inactive,13.7 µM (active),54.4 µM (active),61 µM (active),0.768 µM (active),inactive,inactive,inactive,inactive,–,–,–,–
O=C1c2c(O)ccc(Nc3ccc(CCO)cc3)c2C(=O)c2c([N+](=O)[O-])ccc(O)c21,inactive,inactive,48.6 µM (active),inactive,1.93 µM (active),inactive,inactive,inactive,inactive,–,–,–,–
Oc1cc2ccccc2c2ccccc12,inactive,6.11 µM (active),17.2 µM (active),19.3 µM (active),0.969 µM (active),inactive,inactive,inactive,inactive,–,–,–,–
O=c1cccccc1O,inactive,inactive,inactive,inactive,3.93 µM (active),inactive,inactive,inactive,inactive,–,–,–,–
CCCCCCCC[P+](CCCCCCCC)(CCCCCCCC)CCCCCCCC,inactive,12.1 µM (active),13.6 µM (active),21.6 µM (active),0.0963 µM (active),inactive,inactive,inactive,inactive,–,–,–,–
CCCCCCCCOC(=O)c1ccc(O)cc1,inactive,inactive,inactive,24.3 µM (active),17.2 µM (active),inactive,inactive,inactive,–,–,–,–,–
CC[C@H]1O[C@]2(CC[C@@H]1C)C[C@@H]1C[C@@H](C/C=C(\C)C[C@@H](C)/C=C/C=C3\CO[C@@H]4[C@H](O)C(C)=C[C@@H](C(=O)O1)[C@]34O)O2,inactive,12.1 µM (active),54 µM (active),68 µM (active),21.5 µM (active),inactive,inactive,inactive,inactive,–,–,–,–
CC1=C(C(=O)OC(C)C)C(c2cccc([N+](=O)[O-])c2)C(C(=O)OC2CN(C(c3ccccc3)c3ccccc3)C2)=C(N)N1 (stereo not drawn),inactive,7.5 µM (active),18.8 µM (active),7.5 µM (active),1.19 µM (active),inactive,inactive,inactive,–,–,–,–,–
C[n+]1ccn(Cc2ccccc2)c1,inactive,inactive,inactive,inactive,inactive,inactive,inactive,inactive,–,–,–,–,–
O=C1C=CC(=O)N1c1ccc(Cc2ccc(N3C(=O)C=CC3=O)cc2)cc1,–,10.9 µM (active),15.4 µM (active),7.7 µM (active),6.86 µM (active),inactive,inactive,inactive,inactive,13.7 µM (active),–,–,–
Cc1cc(N)c(S(=O)(=O)O)cc1Cl,inactive,inactive,inactive,inactive,inactive,inactive,inactive,inactive,inactive,–,–,–,–
CCC(C)Nc1ccc(NC(C)CC)cc1 (stereo not drawn),inactive,14 µM (active),inactive,44.1 µM (active),8.8 µM (active),inactive,inactive,inactive,inactive,–,–,–,–
C[C@H]1[C@H]2CC[C@H]3[C@@H]4CC=C5C[C@@H](N(C)C)CC[C@]5(C)[C@H]4CC[C@]23CN1C,inactive,inactive,inactive,inactive,inactive,inactive,inactive,inactive,inactive,–,–,–,–
CC(=O)SC[C@@H](Cc1ccccc1)C(=O)NCC(=O)OCc1ccccc1,inactive,inactive,inactive,inactive,inactive,–,–,–,–,–,0.374% [at 18.6 µM],0.0221% [at 18.6 µM],-0.317% [at 18.6 µM]
Cc1cc(=O)oc2cc(N(C)C)ccc12,–,inactive,–,inactive,–,inactive,inactive,39.8 µM [fluorescent] (active),inactive,48.6 µM (active),–,–,–
